Measurements published in PubChem BioAssay AID1159580 (chemical genetic matrix, 2015).
Among all 5,500 compounds or so, about 2,000 (36%) were called active. Another 18% or so got no clear call; they are omitted. No stated cut-off is given here; in the data, active means normalized growth mostly below about 0.91 (no sharp cut-off); inconclusive means no clear call, values can overlap the other calls; inactive means mostly above about 0.92. The list shows a part of the results.

Test: chemical genetic growth profiling, strain panel (AID 1159580);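 further: tested at 20 µM; growth read once vehicle control cultures reached saturation at 30 °C; 1 = growth at the plate median or of vehicle wells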
Settings: S. cerevisiae deletion strains, growth OD

Measured: normalized growth

COc1cc(C2CC(=S)Nc3ccccc3S2)cc(OC)c1OC (stereo unspecified)
inactive: locus YAR019C, strain CDC15, stronger effect = lower value 0.99 | locus YBL105C, strain PKC1, stronger effect = lower value 0.986 | locus YBR135W, strain CKS1, stronger effect = lower value 0.993 | locus YBR136W, strain MEC1, stronger effect = lower value 0.992 | locus YBR160W, strain CDC28, stronger effect = lower value 1 | locus YDL017W, strain CDC7, stronger effect = lower value 0.998 | locus YDL028C, strain MPS1, stronger effect = lower value 0.981 | locus YDL101C, strain DUN1, stronger effect = lower value 0.987 | locus YDL108W, strain KIN28, stronger effect = lower value 0.978 | locus YDL132W, strain cdc53, stronger effect = lower value 0.999 | locus YDL214C, strain PRR2, stronger effect = lower value 0.923 | locus YDR052C, strain DBF4, stronger effect = lower value 0.995 | locus YDR054C, strain cdc34, stronger effect = lower value 0.986 | locus YDR226W, strain ADK1, stronger effect = lower value 0.99 | locus YDR477W, strain SNF1, stronger effect = lower value 0.969 | locus YER123W, strain YCK3, stronger effect = lower value 0.881 | locus YER133W, strain GLC7, stronger effect = lower value 0.941 | locus YFL009W, strain cdc4, stronger effect = lower value 0.988 | locus YFL029C, strain CAK1, stronger effect = lower value 0.988 | locus YFR003C, strain YPI1, stronger effect = lower value 0.99 | locus YFR019W, strain FAB1, stronger effect = lower value 0.945 | locus YFR028C, strain CDC14, stronger effect = lower value 0.993 | locus YGR040W, strain KSS1, stronger effect = lower value 0.94 | locus YGR052W, strain FMP48, stronger effect = lower value 1.02 | locus YGR092W, strain DBF2, stronger effect = lower value 0.94 | locus YHR030C, strain SLT2, stronger effect = lower value 1.07 | locus YHR079C, strain IRE1, stronger effect = lower value 1.04 | locus YHR082C, strain KSP1, stronger effect = lower value 1.06 | locus YHR205W, strain SCH9, stronger effect = lower value 0.974 | locus YIL147C, strain SLN1, stronger effect = lower value 0.98 | locus YJL095W, strain BCK1, stronger effect = lower value 1.08 | locus YJL128C, strain PBS2, stronger effect = lower value 0.942 | locus YJL157C, strain FAR1, stronger effect = lower value 0.928 | locus YJR016C, strain ILV3, stronger effect = lower value 1 | locus YJR066W, strain TOR1 (second series), stronger effect = lower value 0.937 | locus YJR066W, strain TOR1, stronger effect = lower value 1.08 | locus YKL048C, strain ELM1, stronger effect = lower value 0.975 | locus YKL067W, strain YNK1, stronger effect = lower value 0.946 | locus YKL101W, strain HSL1, stronger effect = lower value 0.951 | locus YKL193C, strain SDS22, stronger effect = lower value 0.994 | locus YKL203C, strain TOR2, stronger effect = lower value 1.03 | locus YLR113W, strain HOG1, stronger effect = lower value 1 | locus YLR133W, strain CKI1, stronger effect = lower value 0.978 | locus YLR403W, strain SFP1, stronger effect = lower value 0.967 | locus YML070W, strain DAK1, stronger effect = lower value 0.914 | locus YMR001C, strain CDC5, stronger effect = lower value 0.993 | locus YMR205C, strain PFK2 (second series), stronger effect = lower value 0.95 | locus YMR277W, strain FCP1, stronger effect = lower value 0.999 | locus YNL006W, strain LST8, stronger effect = lower value 0.994 | locus YNL020C, strain ARK1, stronger effect = lower value 0.961 | locus YNL161W, strain CBK1, stronger effect = lower value 0.995 | locus YNL183C, strain NPR1, stronger effect = lower value 1.06 | locus YNL207W, strain RIO2, stronger effect = lower value 0.987 | locus YNL222W, strain SSU72, stronger effect = lower value 0.974 | locus YNL307C, strain MCK1 (second series), stronger effect = lower value 0.963 | locus YOL078W, strain AVO1, stronger effect = lower value 0.985 | locus YOL136C, strain PFK27, stronger effect = lower value 0.939 | locus YOR061W, strain CKA2, stronger effect = lower value 0.944 | locus YOR119C, strain RIO1, stronger effect = lower value 1.01 | locus YOR231W, strain MKK1, stronger effect = lower value 1.03 | locus YOR329C, strain SCD5, stronger effect = lower value 0.999 | locus YPL031C, strain PHO85, stronger effect = lower value 0.953 | locus YPL153C, strain RAD53, stronger effect = lower value 0.945 | locus YPL204W, strain HRR25, stronger effect = lower value 0.962 | locus YPL209C, strain IPL1, stronger effect = lower value 0.983 | locus YPL256C, strain CLN2, stronger effect = lower value 1.05 | locus YPR025C, strain CCL1, stronger effect = lower value 0.994 | locus YPR106W, strain ISR1, stronger effect = lower value 0.992 | locus YPR111W, strain DBF20, stronger effect = lower value 0.981 | strain NNK1, stronger effect = lower value 0.988 | strain TSCII, stronger effect = lower value 0.999
